Source: PubChem (National Center for Advancing Translational Sciences (NCATS))
A selection: hits, their analogues and other compounds. The true share with any hit is near 7%.
DRD3 antagonist = antagonists of human D3 dopamine receptor; P35462; AID 652054; 360,000 compounds, 2.5% hits; max response, negative = inhibition, %; D3R cells, DiscoveRx beta-arrestin luminescence, antagonist mode; stronger effect = lower value; in the data active = max response below about -50%; inconclusive = no clear call, values can overlap the other calls; also: % is scaled to controls: 0 for no effect and ±100 for the full control effect
Target sequence (P35462 whole entry, looked up): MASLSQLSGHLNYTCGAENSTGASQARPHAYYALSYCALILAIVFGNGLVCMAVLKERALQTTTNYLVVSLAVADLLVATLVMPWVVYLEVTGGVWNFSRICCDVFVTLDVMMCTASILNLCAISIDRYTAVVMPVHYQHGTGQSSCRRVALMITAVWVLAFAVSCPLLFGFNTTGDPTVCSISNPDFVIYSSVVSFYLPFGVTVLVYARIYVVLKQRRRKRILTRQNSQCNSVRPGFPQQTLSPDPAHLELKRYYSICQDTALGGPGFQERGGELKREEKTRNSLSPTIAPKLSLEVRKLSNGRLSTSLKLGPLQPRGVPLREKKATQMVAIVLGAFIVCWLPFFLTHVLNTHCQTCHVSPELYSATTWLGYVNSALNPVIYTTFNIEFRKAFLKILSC
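Cells expressing the human receptor were seeded at 1500 cells/well, incubated overnight at 37 degrees C in 5% CO2, then exposed to library compounds with dopamine controls for 90 minutes at 37 degrees C before luminescent detection.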
a7 integrin act = activators of alpha7 integrin expression for muscular dystrophy. alpha7betagal myoblasts, beta-gal FDG fluorescence, 48 h. Potency, µM (highest dose often 38.3 µM), for the others: at the top dose activation, hits mostly activators. 350,000 compounds, 0.064% hits. AID 624291;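 also: potency is read from the fitted curve at half-maximal effect; 100% = response of the positive control SU9516; nearly all actives have a fitted effect of over 60% in size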
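Alpha7betagal+/- myoblasts (passage 13) were plated 16-24 hr, then exposed to compounds (1:260 dilution of DMSO stock) for 48 hours at 37C. After MPER lysis, β-galactosidase reporter activity was read as FDG fluorescence (ex 480/em 540) after 30 minutes.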
ATXN2 expr inh = ATXN2 expression inhibition; 360,000 compounds, 0.72% hits; Potency, µM (series often up to 57 µM), without a hit: at the highest dose activity change, negative = inhibition, hits mostly inhibitors; HEK-293 ATXN2-luciferase reporter, luminescence, 24 h; also: potency is read from the fitted curve at half-maximal effect; % is scaled to controls: 0 for no effect and ±100 for the full control effect; nearly all actives have a fitted effect of over 55% in size
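qHTS (up to 57 uM final) was run with 24 h compound exposure of reporter cells at 37 °C. Each well was multiplexed: SteadyGlo luminescence measured ATXN2-luciferase expression after a fluorogenic Gly-Phe-AFC viability readout (25 uM final).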
IL-1B inflam inh = blocks inflammasome-driven IL-1 beta release; THP-1 LPS/ATP IL-1B secretion, AlphaLISA, 16 h; stronger effect = lower value; activity change, % at 57.5 µM; 360,000 compounds, 4.7% hits; in the data active = activity change below about -50%; inconclusive = mostly about -30% to -49%; also: % is scaled to controls: 0 for no effect and ±100 for the full control effect
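Secreted IL-1B measured by AlphaLISA bead assay after 16 h compound exposure of THP-1 cells; compounds (final up to 57.5 uM) added 1 h before LPS (250 ng/mL) and ATP (1.25 mM) stimulation; lower signal means less secretion.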
D3 ag = activates the human D3 dopamine receptor; AID 652048; P35462; max activation, %; 410,000 compounds, 0.58% hits; D3R DiscoveRx beta-arrestin cells, luminescence, 90 min; in the data active = max activation above about 30%; also: 0% is about no effect
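Agonist-mode cell screen: cells plated at 1500/well and incubated overnight at 37 °C, then exposed to library compounds for 90 min at 37 °C. Detection reagent was added for 30–60 min at room temperature, and luminescence was read.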
S2 tox = viability counter-screen for ATXN expression inhibitors; S2 cells (HEK-293 line with an ATXN2-luciferase reporter) viability, CellTiter-Fluor protease fluorescence, 24 h; Potency, µM (doses to about 56.7 µM), most hits filed as cytotoxic; 400,000 compounds, 0.49% hits; AID 651635; also: potency is read from the fitted curve at half-maximal effect; nearly all actives have a fitted effect of over 40% in size
Numbers without * were called inactive; i = inactive; ? = inconclusive; nt = not tested or not shown; [ ] = dose if it differs, or a comment. Unless noted, calls follow the shape of the dose curve; as a rule, active = well fitted curve in the direction sought with a large enough effect; inconclusive = small, poorly fitted or top-dose-only effect, or another doubt; inactive = no such curve, though single readings can be large; an effect the other way counts as inactive or inconclusive.

SMILES	DRD3 antagonist	a7 integrin act	ATXN2 expr inh	IL-1B inflam inh	D3 ag	S2 tox
CCOC(=O)C1=C(c2ccccc2)N=c2s/c(=C\c3ccc(O)cc3)c(=O)n2C1c1cccs1 (stereo not given)	-57*	-63%	28µM*	-78*	-3	?
CO[C@H]1C[C@@H]2CC[C@@H](C)[C@@](O)(O2)C(=O)C(=O)N2CCCC[C@H]2C(=O)O[C@H]([C@H](C)C[C@@H]2CC[C@@H](O)[C@H](OC)C2)CC(=O)[C@H](C)C=C(C)[C@@H](O)[C@@H](OC)C(=O)[C@H](C)C[C@H](C)/C=C/C=CC=C1C	nt	nt	nt	nt	-11	nt
O=C(c1c[nH]c(C(=O)C(Cl)(Cl)Cl)c1)c1ccc(F)cc1Cl	-9	-22%	-18%[11.3 µM]	-63*	-6	i
Cc1ccc(NC(=O)CSc2nnc(-c3n[nH]c4ccccc34)n2-c2ccccc2)c(C)c1	6	-43%	-15%	-51*	1	i
O=C(Nc1cccc(Cl)c1)c1ccc(F)c(S(=O)(=O)N2CCC3(CC2)OCCO3)c1	nt	nt	nt	nt	3	nt
N/C(=N\OC(=O)c1ccccc1Cl)c1cccc([N+](=O)[O-])c1	-11	3%	nt	11	1	i
Nc1[nH]c(C(=O)c2ccccc2)c(-c2ccccc2Br)c1C(=O)NCCc1c[nH]c2ccccc12	35	nt	?	?	3	20µM*
O=C(O)CSc1nnc(-c2ccc3c(c2)OCO3)o1	-13	11%	-34%	14	1	i
Cc1c(NC(=O)/C(C#N)=C/c2ccc(-c3cccc(Cl)c3)o2)c(=O)n(-c2ccccc2)n1C	-12	-15%	-32%	-12	-5	i
CCCCNC(=O)C(C)N(CCN(C)C)C(=O)CCCN1C(=O)NC(c2ccc([N+](=O)[O-])cc2)C(C(=O)OCc2ccccc2)=C1C (stereo not given)	-25	0%	?	-79*	-6	?
O=C(NC(c1ccc(-c2ccccc2)cc1)c1cnccn1)C1CCN(Cc2cccc(C(F)(F)F)c2)CC1 (stereo not given)	0	nt	?	-63*	-5	?
CN1CCN(c2nc(C#N)cc(-c3ccccc3)n2)CC1	-74*	3%	-20%	?	-11	i
CCN(CC(O)c1cccc(O)c1)C(=O)C12CC3CC(CC(C3)C1)C2 (stereo not given)	-78*	-20%	nt	-14	-1	i
Nc1c(C(=O)NCc2ccc(Cl)cc2Cl)nnn1Cc1ccc(Br)cc1	nt	nt	-13%	nt	3	i
CN(C)Cc1cc(C(F)(F)F)ccc1C(O)(c1ccccc1)c1ccccc1	3	-48%	-19%	-75*	0	?
CCn1c(SCCN2CCCCC2)nnc1-c1ccc(S(=O)(=O)N2CCOCC2)cc1	-74*	-30%	-2%	6	-8	i
COc1ccc(CN(C)C(=O)c2ccc(Oc3ccccc3)cc2)cc1F	-29	12%	-31%	-74*	-3	i
Cc1cccn2c(=O)c3cc(S(=O)(=O)c4ccc(F)cc4)c(=N)n(Cc4ccco4)c3nc12	?	-20%	1%	-80*	-8	nt
CC1(C)Cc2cccc(OCC(=O)NCc3ccccc3F)c2O1	5	-3%	0%	82	-4	i
CCOC(=O)C1CCN(C(c2ccccn2)c2c(C)[nH]c3ccccc23)CC1 (stereo not given)	?	-51%	42%	-110*	-6	i
COc1cc(N)c(Cl)cc1C(=O)N[C@H]1CCN(CCCOc2ccc(F)cc2)C[C@H]1OC	-77*	nt	-21%	-24	-93	?
Cc1c(NC2=NC3(CCCCC3)Cc3ccccc32)c(=O)n(-c2ccccc2)n1C	4	19%	-13%	-3	3	i
CCOC(=O)c1nnn(-c2nonc2N)c1CNC(C)C	9	5%	4%	16	4	i
COc1ccc(C(=O)N(CCc2ccccc2)Cc2cccs2)c(OC)c1	-10	-19%	-11%	-78*	5	i
CC(=O)O[C@]1(C(C)=O)CC[C@H]2[C@@H]3C[C@H](C)C4=CC(=O)CC[C@]4(C)[C@H]3CC[C@@]21C	0	nt	?	?	-3	?
SMILES	DRD3 antagonist	a7 integrin act	ATXN2 expr inh	IL-1B inflam inh	D3 ag	S2 tox
S=C(NCCC(c1ccccc1)c1ccccc1)Nc1ccc(Cl)cc1	18	-67%	?	-92*	11	?
S=C(NNc1cccc(Cl)c1)NC1CCCCC1	-17	-36%	-8%	-108*	-10	i
Cc1cc(C(=O)NCc2ccc(Cl)cc2)c2c(C)nn(-c3ccccc3)c2n1	nt	nt	11%	nt	6	i
COc1ccc(NC(=O)C2=C(C)Nc3ncnn3C2c2ccccn2)cc1 (stereo not given)	nt	nt	2%	nt	-8	i
COc1ccccc1-c1nc2c(c(SCC(=O)Nc3c(C)cc(C)cc3C)n1)Cc1c(CO)cnc(C)c1O2	nt	nt	nt	nt	-12	nt
COC(=O)c1cc(C(=O)NCc2ccc3c(c2)OCO3)cc([N+](=O)[O-])c1	3	-13%	-10%	-55*	-2	i
O=C(Nc1nc(-c2nc3ccccc3s2)cs1)c1ccc(S(=O)(=O)N2CCOCC2)cc1	48	-42%	?	?	51*	?
CC(NC(=O)c1ccc2nc(CCc3ccccc3)oc2c1)c1ccccc1 (stereo not given)	nt	nt	2%	nt	-3	i
O=C(Cn1cnc2c(NCc3ccccc3)ncnc21)NCCCN1CCCC1=O	24	-11%	6%	12	34*	i
CCCCNC(=O)C(NC(=O)c1ccc(C)cc1)C(=O)c1ccccc1 (stereo not given)	14	nt	nt	23	6	nt
CC1=CC(c2ccccc2)=NS(=O)(=O)N1	?	6%	4%	-104*	-1	i
O=C(O)c1cccc(S(=O)(=O)Nc2ccc([N+](=O)[O-])cc2O)c1	-6	?	nt	7	-9	?
CCCCN(C(=O)CCCc1nc2ccccc2s1)c1c(N)n(CCCC)c(=O)[nH]c1=O	-9	24%	5%	i	0	i
C/C=C(/C)C(=O)O[C@@H]1[C@H](OC(=O)C=C(C)C)c2c(ccc3ccc(=O)oc23)OC1(C)C	-12	-23%	-3%	24	-4	i
Cc1ccc(C(=O)/C=C/c2ccc3ncccc3c2)cc1	-10	31%	-1%	-58*	-4	i
COc1cccc(Cn2cc(S(=O)(=O)c3ccc(C)cc3)c(=O)c3cc4c(cc32)OCO4)c1	nt	nt	3%	nt	4	i
Cc1cc(C)n2c(Nc3ccccc3C)c(-c3cccs3)nc2n1	nt	nt	10%	nt	-8	i
CCn1c(=S)sc2c(=O)n(-c3ccccc3)c(SC)nc21	15	0%	?	-16	4	?
Cn1cc(C(=O)c2cccc(Cl)c2)cc1C#N	3	2%	2%	-4	6	i
CCO[C@@H]1OC(C(=O)N2CCOCC2)=C[C@H](c2ccccc2)[C@H]1CCCO	-65*	7%	-7%	5	-1	i
